TDP1 cell noCPT: qHTS for Inhibitors of human tyrosyl-DNA phosphodiesterase 1 (TDP1): qHTS in cells in absence of CPT; AID 686978, 2013; DT40 Tdp1-/- hTDP1 cells, no CPT, ATP luminescence, 48 h; actives 15% (n = 420,000); Potency, µM (doses to about 46.2 µM), for inactives: at the highest dose activity change, negative = growth inhibition, hits mostly inhibitors; note: potency is the fitted concentration of half-maximal effect; nearly all actives have a fitted effect of over 55% in size
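Stably hTDP1-transfected Tdp1-null chicken DT40 cells were treated with library compounds minus camptothecin and grown for at least 48 hr at 37 °C, after which cellular ATP was quantified by luminescence.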
DT40 TDP1 CPT: qHTS for Inhibitors of human tyrosyl-DNA phosphodiesterase 1 (TDP1): qHTS in cells in presence of CPT; actives 12% (n = 420,000); chicken DT40 Tdp1-/-;hTDP1 cells + 20 nM CPT, ATP luminescence, 48 h; Potency, µM (doses to about 46.2 µM), for the others: at the top dose activity change, negative = growth inhibition, actives largely listed as inhibitors; AID 686979, 2013; note: potency is the fitted concentration of half-maximal effect; nearly all actives have a fitted effect of over 55% in size
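Chicken DT40 Tdp1-/- cells complemented with human TDP1, 400 cells/well, exposed to compounds plus 20 nM camptothecin for at least 48 h at 37 C; viability read as ATP content by CellTiter-Glo luminescence.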
HT1080NT lethal: qHTS for induction of synthetic lethality in tumor cells producing 2HG: qHTS for the HT-1080-NT fibrosarcoma cell line; HT-1080-NT fibrosarcoma viability, CellTiter-Glo ATP luminescence, 48 h; actives 1.6% (n = 360,000); Potency, µM (highest dose often 46.1 µM), for the others: at the top dose activity, negative = less viability, usual class: cytotoxic;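 note: NT is the 2HG producing partner of a matched IDH1 knockdown line; potency is the fitted concentration of half-maximal effect; 0% = DMSO-treated cells and -100% = media-only wells without cells; nearly all actives have a fitted effect of over 55% in size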
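Toxicity toward the 2HG-producing NT line was scored as %Activity, normalised to DMSO and no-cell wells, from CellTiter-Glo luminescence after 48 hours' treatment.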
HT1080 IDH1KD tx: qHTS for induction of synthetic lethality in tumor cells producing 2HG: qHTS for the HT-1080-IDH1KD cell line; actives 2% (n = 360,000); AID 686971, 2013; Potency, µM (series often up to 46.1 µM), without a hit: top-dose activity, negative = toxicity, actives largely listed as cytotoxic; HT-1080 IDH1 knockdown viability, ATP luminescence, 48 h;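 note: potency is the fitted concentration of half-maximal effect; 0% = DMSO wells and -100% = cell-free medium wells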
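After a 2 h attachment period, IDH1KD HT-1080 cells took pin-transferred compound for 48 h at 37 °C; ATP-based luminescence after 10 min room-temperature reagent incubation reported viability.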
IL1B secr inh: qHTS for Inhibitors of Inflammasome Signaling: IL-1-beta AlphaLISA Primary Screen. THP-1 LPS/ATP IL-1B secretion, AlphaLISA, 16 h; active compounds read low. activity change, % at 57.5 µM. actives 4.7% (n = 360,000). AID 743279, 2014; in the data active = activity change below about -50%; inconclusive = mostly about -30% to -49%
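THP-1 cells pretreated 1 hr with compounds (up to 57.5 uM final), then stimulated with LPS (250 ng/mL final) plus ATP (1.25 mM final); secreted IL-1B measured by AlphaLISA after 16 hr, decreased signal indicating inhibition.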
* marks the source's active call; other numbers are inactive results; [ ] = another dose, or the depositor's remark. Hits are enriched below; roughly 19% of the tested compounds scored in any of these assays. Unless noted, calls come from the whole dose curve; as a rule, active = well fitted curve in the direction sought with a large enough effect; inconclusive = small, poorly fitted or top-dose-only effect, or another doubt; inactive = no such curve, though single readings can be large; an effect the other way counts as inactive or inconclusive. Unless noted, % is set by controls: 0 for no effect and ±100 for the full control effect.

Results for CCCCn1c(SCC(=O)Nc2nnc(CC)s2)nc2c1c(=O)n(C)c(=O)n2C ?
TDP1 cell noCPT: 12µM*; DT40 TDP1 CPT: 23µM*; HT1080NT lethal: inconclusive; HT1080 IDH1KD tx: 2.8µM*; IL1B secr inh: 1

What do the screens show for `CCc1nc2c(OCCC3CCCCC3)cccn2c1N(C=O)Cc1ccc(OC)cc1`?
TDP1 cell noCPT: inconclusive; DT40 TDP1 CPT: inconclusive; HT1080NT lethal: inconclusive; HT1080 IDH1KD tx: inconclusive; IL1B secr inh: -22

How did CCc1ccc(C(=O)c2cn(CC(=O)Nc3ccc4c(c3)OCCO4)c3ccc(CC)cc3c2=O)cc1 do in these assays?
TDP1 cell noCPT: 8%; DT40 TDP1 CPT: 0%

How did CCOc1ccc(N/C(N)=N/c2nc(CSc3nnnn3-c3ccccc3)cc(=O)[nH]2)cc1 do in these assays?
TDP1 cell noCPT: inconclusive; DT40 TDP1 CPT: 16µM*; HT1080NT lethal: -1%; HT1080 IDH1KD tx: 5%; IL1B secr inh: 0

Results for COc1ccc(CNC(=O)/C(C#N)=C2\N=C(NC(=O)c3cccs3)c3ccccc32)cc1 ?
TDP1 cell noCPT: inconclusive; DT40 TDP1 CPT: 26µM*; HT1080NT lethal: -1%; HT1080 IDH1KD tx: -5%; IL1B secr inh: -9

How did O=C(CSCc1ccc(F)cc1)N1CCc2c([nH]c3ccccc23)C1c1ccccc1 (configuration not stated) do in these assays?
TDP1 cell noCPT: 15µM*; DT40 TDP1 CPT: 21µM*

How did CN(C)CCCNc1oc(-c2ccc(Cl)cc2)nc1S(=O)(=O)c1ccccc1 do in these assays?
TDP1 cell noCPT: 16µM*; DT40 TDP1 CPT: 15µM*; HT1080NT lethal: -22%; HT1080 IDH1KD tx: -24%; IL1B secr inh: -8

How did COc1ccc(S(=O)(=O)N2CCCCC2)cc1NC(=O)Cc1c[nH]c2ccccc12 do in these assays?
TDP1 cell noCPT: 15µM*; DT40 TDP1 CPT: inconclusive; HT1080NT lethal: -12%; HT1080 IDH1KD tx: -23%; IL1B secr inh: -7

How did CC(C)N=c1cc2n(-c3ccc(Cl)cc3)c3ccccc3nc-2cc1Nc1ccc(Cl)cc1 do in these assays?
TDP1 cell noCPT: 16µM*; DT40 TDP1 CPT: 13µM*; HT1080NT lethal: -1%; HT1080 IDH1KD tx: -6%; IL1B secr inh: -15

Results for Cc1ccc(N(C)S(=O)(=O)c2nnc(NC(=O)CC(C)C)s2)cc1 ?
TDP1 cell noCPT: -6%; DT40 TDP1 CPT: 5%

Results for CCOc1ccc(N2C(=O)CC(N(CCc3ccccc3)C(=O)/C=C/C(=O)O)C2=O)cc1 (configuration not stated) ?
TDP1 cell noCPT: 27%; DT40 TDP1 CPT: 24%; HT1080NT lethal: -1%; HT1080 IDH1KD tx: -4%; IL1B secr inh: 9

Results for COc1ccc2nc(SCC(=O)NCC3CCCO3)c(C#N)cc2c1 (configuration not stated) ?
TDP1 cell noCPT: inconclusive; DT40 TDP1 CPT: -23%; HT1080NT lethal: -6%; HT1080 IDH1KD tx: -3%; IL1B secr inh: 19

Results for O=C(c1ccco1)N1CCN(C(=O)c2ccc(COc3ccc4c(c3)CCC4)o2)CC1 ?
TDP1 cell noCPT: inconclusive; DT40 TDP1 CPT: inconclusive; HT1080NT lethal: -2%; HT1080 IDH1KD tx: -15%; IL1B secr inh: 4

Results for COc1cccc2c1C(=O)c1c(O)c3c(c(O)c1C2=O)CC(O)(C(C)=O)CC3OC1CC(O)C(O)C(C)O1 (configuration not stated) ?
TDP1 cell noCPT: 0.82µM*; DT40 TDP1 CPT: 1.2µM*; HT1080NT lethal: inconclusive; HT1080 IDH1KD tx: 23µM*; IL1B secr inh: -103*

How did Cc1ccc(-n2ncc3c(NCc4cccnc4)ncnc32)cc1C do in these assays?
TDP1 cell noCPT: inconclusive; DT40 TDP1 CPT: 21µM*; HT1080NT lethal: -27%; HT1080 IDH1KD tx: -16%; IL1B secr inh: -19

How did c1csc(-c2ccc(N3CCOCC3)nn2)c1 do in these assays?
TDP1 cell noCPT: 8.2µM*; DT40 TDP1 CPT: inconclusive; HT1080NT lethal: inconclusive; HT1080 IDH1KD tx: inconclusive; IL1B secr inh: -13

Results for O=C(CN1C(=O)S/C(=C/C=C/c2ccccc2)C1=O)Nc1ccc(C(=O)O)cc1 ?
TDP1 cell noCPT: -21%; DT40 TDP1 CPT: 0%; HT1080NT lethal: 7%; HT1080 IDH1KD tx: 1%; IL1B secr inh: -24

How did COC(=O)c1ccc(OCC(O)CN2C(=O)c3ccccc3S2(=O)=O)cc1 (configuration not stated) do in these assays?
TDP1 cell noCPT: inconclusive; DT40 TDP1 CPT: -7%; HT1080NT lethal: -2%; HT1080 IDH1KD tx: -15%; IL1B secr inh: inconclusive

Results for COc1cc(OC)cc(C(=O)O/N=C(\N)c2ccccn2)c1 ?
TDP1 cell noCPT: -27%; DT40 TDP1 CPT: -3%; HT1080NT lethal: 14%; HT1080 IDH1KD tx: 13%; IL1B secr inh: -11

What do the screens show for `COc1ccccc1N1CCN(C(=O)Nc2ccc([N+](=O)[O-])cc2)CC1`?
TDP1 cell noCPT: 16µM*; DT40 TDP1 CPT: inconclusive; HT1080NT lethal: -5%; HT1080 IDH1KD tx: -3%; IL1B secr inh: -14

How did COc1ccccc1Nc1cc(C)nc2nc(-c3ccccc3)nn12 do in these assays?
TDP1 cell noCPT: inconclusive; DT40 TDP1 CPT: 16µM*

Results for O=C(CCCn1c(=O)c2sccc2n(CC(=O)OCc2ccccc2)c1=O)NCc1ccco1 ?
TDP1 cell noCPT: inconclusive; DT40 TDP1 CPT: -21%; HT1080NT lethal: -1%; HT1080 IDH1KD tx: 17%; IL1B secr inh: -17

How did C=CCN1C(=O)/C(=C2/Sc3ccc(OC)cc3N2CC)SC1=S do in these assays?
TDP1 cell noCPT: -22%; DT40 TDP1 CPT: 2%; HT1080NT lethal: -2%; HT1080 IDH1KD tx: -3%; IL1B secr inh: 16

Results for CCCCOc1ccc(S(=O)(=O)Nc2cc(OC)ccc2OC)cc1 ?
TDP1 cell noCPT: 16µM*; DT40 TDP1 CPT: inconclusive; HT1080NT lethal: inconclusive; HT1080 IDH1KD tx: 0%; IL1B secr inh: -75*

What do the screens show for `N#CC1=C(N)Oc2cc(O)ccc2C1c1cccs1` (configuration not stated)?
TDP1 cell noCPT: inconclusive; DT40 TDP1 CPT: inconclusive; HT1080NT lethal: -17%; HT1080 IDH1KD tx: -20%; IL1B secr inh: 20

Results for Cc1cccc(Nc2nc(-c3ccccc3)nc3ccccc23)c1 ?
TDP1 cell noCPT: -81%; DT40 TDP1 CPT: inconclusive

Results for COc1ccc(CCN(C)C(=O)COc2ccc(C(=O)c3ccccc3)cc2)cc1OC ?
TDP1 cell noCPT: inconclusive; DT40 TDP1 CPT: inconclusive; HT1080NT lethal: -8%; HT1080 IDH1KD tx: -6%; IL1B secr inh: -1

Results for CCOC(=O)C1CCCN(c2oc(-c3ccc(OC)cc3)nc2C#N)C1 (configuration not stated) ?
TDP1 cell noCPT: inconclusive; DT40 TDP1 CPT: -3%; HT1080NT lethal: 9%; HT1080 IDH1KD tx: 14%; IL1B secr inh: -2

What do the screens show for `COc1cccc(NC(=O)CSc2ncc3c(n2)-c2ccc(Cl)cc2N(C)S3(=O)=O)c1`?
TDP1 cell noCPT: -30%; DT40 TDP1 CPT: -16%

Results for CC1CCCC(NC(=O)C2N(CCCN3CCCC3)C(=O)C3C(C(=O)Nc4ccc(Cl)cc4)C4C=CC32O4)C1C (configuration not stated) ?
TDP1 cell noCPT: inconclusive; DT40 TDP1 CPT: -22%; HT1080NT lethal: -7%; HT1080 IDH1KD tx: inconclusive; IL1B secr inh: -65*

High-throughput results from PubChem BioAssay.
